High-throughput results as filed in PubChem BioAssay.
Sa ugtP lethal = growth inhibition of ugtP-null S. aureus, primary screen, RN4220 ugtP deletion, OD600. 16 h. growth inhibition, % (concentration not given with the values). 0.54% of 330,000 active. AID 1259309, 2017; in the data active = growth inhibition above about 68%;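 note: plate controls were untreated wells for no effect and antibiotic for full effect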
Sa RN4220 lethal = growth inhibition of S. aureus RN4220, primary screen, OD600. AID 1259311, 2017. 0.33% of 330,000 active. 16 h. inhibition, % (concentration not given with the values); in the data active = inhibition above about 85%;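 note: plate controls were untreated cells for no effect and reference antibiotic for full effect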
PriA SSB inh = inhibitors of Klebsiella pneumoniae PriA binding to SSB C-terminal tail, primary screen, biochemical, AlphaScreen. inhibition, % at 33 µM. AlphaScreen SSBct-PriA binding, biotinylated peptide. 0.6% of 430,000 active. PriA–SSB C-terminal tail interaction (Klebsiella pneumoniae); in the data active = inhibition mostly above about 37%, no sharp cut-off; inactive = mostly below about 20%;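 note: plate controls were negative control peptide for no effect and reference peptide for full effect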
CCHF vOTU inh-1 = CCHFV vOTU protease inhibitors, primary screen, biochemical, Pep-AMC substrate, fluorescence; inhibition, % at 11.5 µM; AID 651958, 2012; 0.55% of 370,000 active; note: 0% = vehicle wells with enzyme and 100% = no enzyme wells
VHR inh abs = VHR1 phosphatase inhibitors, primary screen, biochemical, absorbance, uHTS. inhibition, % at 13.3 µM. 0.52% of 290,000 active. recombinant VHR phosphatase, pNPP absorbance. Dual specificity protein phosphatase 3 (Homo sapiens), P51452; in the data active = inhibition above about 50%
Target sequence (P51452 whole entry, looked up): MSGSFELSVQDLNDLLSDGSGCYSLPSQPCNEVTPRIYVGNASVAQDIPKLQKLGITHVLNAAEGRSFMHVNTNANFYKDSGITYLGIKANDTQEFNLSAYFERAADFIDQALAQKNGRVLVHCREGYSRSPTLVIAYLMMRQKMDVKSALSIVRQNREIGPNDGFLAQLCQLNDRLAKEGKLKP
CCHF vOTU inh-2 = CCHFV vOTU protease inhibitors, confirmation, biochemical, Pep-AMC substrate, fluorescence; shares compounds with CCHF vOTU inh-1; Recombinant CCHFV vOTU; inhibition, % at 11.5 µM; 17% of 1,900 active
* marks the source's active call; other numbers are inactive results; . = not tested or not shown. A selection: hits, their analogues and other compounds. The true share with any hit is near 1.5%. Cut-off read from the data, not from the text of the source, unless noted: active = inhibition above about 30%; inactive = the rest.

SMILES	Sa ugtP lethal	Sa RN4220 lethal	PriA SSB inh	CCHF vOTU inh-1	VHR inh abs	CCHF vOTU inh-2
O=C(NCC1CCN(C(=O)c2ccoc2)CC1)c1ccc2nsnc2c1	.	.	-12.0	.	.	.
CCc1ccc(-c2csc(NC(=O)C3CC(=O)N(c4ccc5c(c4)OCCO5)C3)n2)cc1 (stereo not given)	4.1	-10.0	9.5	29.9*	5.4	-21.6
Cc1cc(-n2c(C)nc3ccccc3c2=O)ccc1NS(=O)(=O)c1cc(F)ccc1F	.	.	12.0	.	.	.
Cc1cc(C)n(-c2cc(NCCNC(=O)Nc3cccc(F)c3)nc(C)n2)n1	.	.	10.0	.	.	.
CC(C)C(=O)Nc1ccc(S(=O)(=O)NCCc2ccc3c(c2)CCCN3C)cc1	.	.	-8.0	.	.	.
OC(c1ccc(Cl)c(F)c1)c1ncc(-c2cccc(C(F)(F)F)c2)[nH]1 (stereo not given)	.	.	.	35.6*	.	-5.7
CC(OC(=O)c1cccc(-n2cnnn2)c1)C(=O)Nc1ccc(F)cc1Cl (stereo not given)	-4.2	-3.9	4.9	33.0*	.	-11.6
COc1cccc(Nc2nc(C(N)C(C)C)cs2)n1 (stereo not given)	.	.	.	34.4*	.	-6.0
Cc1cc(C)c2sc(N(CCCN(C)C)C(=O)c3ccc(Br)s3)nc2c1	-0.5	0.3	2.4	30.5*	15.2	3.6
N#C/C(=C/c1ccc([N+](=O)[O-])cc1)C(N)=O	.	.	0.0	33.8*	6.3	-24.2
O=S(=O)(Nc1cc(Sc2cccc3cccnc23)c(O)c2ccccc12)c1ccc(F)cc1	16.1	26.5	104.1	82.7*	2.1	-5.1
CCc1nnc(N/N=C\c2ccc(OC(C)=O)c(OC)c2)n1N	.	.	.	66.4*	-5.7	-6.3
C=C(Cl)CSC(=S)N(CC)CC	14.8	6.7	-2.3	-2.9	.	.
Fc1cccc(CNc2ncnc3ccc(-c4ccc5c(c4)OCO5)cc23)c1	13.7	-19.0	-6.8	29.6*	.	-12.9
O=C(CCCC(=O)NC1CCCC1)NC1CCCC1	5.2	3.7	-1.1	30.8*	-9.9	-16.5
Oc1c(Cl)c(Cl)c2ncccc2c1Cl	5.1	25.0	-1.4	11.2	.	.
Cc1cc(=O)n(-c2ccc(C(=O)O)cc2)[nH]1	-3.2	7.8	0.2	54.3*	9.8	-19.8
Cc1cc(N2CCCC2)nc(CNC(=O)COc2ccc(Cl)cc2Cl)n1	.	.	-11.0	.	.	.
Cc1ccc([C@@H]2CC(=O)[C@@H]3CN(S(=O)(=O)c4ccc(C)cc4)[C@H](c4ccc(Cl)cc4)C[C@@H]3N2S(=O)(=O)c2ccc(Cl)cc2)cc1	.	.	.	31.2*	.	-19.7
CCn1ccc(C(=O)Nc2c3c(nn2C)CCC3)n1	.	.	-7.0	.	.	.
O=C(c1ccco1)N1CCC(Cn2cccn2)CC1	.	.	-14.0	.	.	.
Nc1ccccc1-c1ccccc1N	-2.3	0.3	-2.9	-2.9	-3.9	.
CCOC(=O)Nc1ccc(NCc2ccc(F)cc2)nc1N	1.1	4.0	4.2	67.3*	.	-5.1
CCOc1ccc(-n2c(=S)sc3c(=O)n(-c4ccc(F)cc4)c(SCC(=O)O)nc32)cc1	8.3	3.9	-2.1	34.4*	-29.1	-5.4
C=CCn1c(SCC(C)=O)nc2scc(-c3ccco3)c2c1=O	8.3	3.5	-10.9	4.2	11.8	.
SMILES	Sa ugtP lethal	Sa RN4220 lethal	PriA SSB inh	CCHF vOTU inh-1	VHR inh abs	CCHF vOTU inh-2
CC12CCC(C(=NO)C1=O)C2(C)C (stereo not given)	3.3	4.7	-9.0	35.6*	.	-17.1
Oc1c(CN2CCOCC2)cc(CN2CCOCC2)cc1CN1CCOCC1	1.0	0.8	-5.6	-4.0	.	.
Cc1noc(C)c1COc1ccc(OCc2c(C)noc2C)cc1	.	.	-5.0	.	.	.
CSc1ccc(-c2nc(CN3CCCCC3c3cccnc3)c(C)o2)cc1 (stereo not given)	5.8	-0.9	9.1	32.2*	47.9	-18.2
COC(=O)c1ccccc1NC(=O)c1ccc(=O)n(Cc2cccc(Cl)c2)c1	.	.	-21.0	.	.	.
O=S(=O)(Cc1ccco1)[C@H]1CCN(S(=O)(=O)c2ccccc2Br)C1	.	.	1.0	.	.	.
COc1ccc(NC2=C(NC(C)=O)C(=O)c3ccccc3C2=O)cc1	2.4	25.4	8.3	3.7	-7.6	.
CN1c2ccccc2C(O)=C(C(=S)Nc2ccc(Cl)cc2)S1(=O)=O	15.7	50.4	16.7	30.7*	3.6	6.4
COCCCNC(=O)CSc1nc2ccc(N3CCCCC3)cc2c(=O)n1Cc1ccccc1	.	.	4.0	.	.	.
Cc1nn(-c2ccccc2)c(N)c1N=Nc1ccc(Cl)cc1	16.3	17.9	70.6	4.9	0.4	.
Nc1ccc2cc3ccc(N)cc3nc2c1	.	.	.	52.9*	.	29.7*
O=C(CCn1c2c(c3ccccc31)CCCC2)NNC(=O)c1ccc([N+](=O)[O-])cc1	-9.4	-0.5	11.8	18.6	16.5	.
Cc1cc2cc3c(cc2nc1SCC(=O)O)OCCO3	12.0	8.8	-8.9	-6.1	22.2	.
OC(c1ccc(F)c(F)c1)c1ncc(-c2cccc(C(F)(F)F)c2)[nH]1 (stereo not given)	.	.	.	9.7	.	.
O=C(NCCc1csc2nc(-c3ccccc3F)nn12)NC1CCCCCC1	.	.	-10.0	.	.	.
C=CCn1c(=O)c2ccc(C(=O)NCc3ccccc3)cc2n(CC(=O)Nc2ccc(Br)cc2)c1=O	.	.	-7.0	.	.	.
COc1ccc(C(CNC(=O)C(=O)NC2CCCCC2)N2CCN(C)CC2)cc1 (stereo not given)	2.5	2.8	-4.8	31.7*	.	-13.6
CN(C(=O)COC(=O)COc1ccc2ccccc2c1)c1c(N)n(Cc2ccccc2)c(=O)[nH]c1=O	3.0	-0.5	5.5	30.4*	.	-40.8
COC(=O)c1cccc(Nc2c(-c3nc(C(C)C)no3)cnc3nc(C)ccc23)c1	.	.	-11.0	.	.	.
COc1ccc(NC(=O)c2cc(-c3ccccc3O)n[nH]2)cc1Cl	10.1	2.5	1.2	3.0	1.6	.
O=C(C1CCc2nc[nH]c2C1)N1CCCC(O)C1 (stereo not given)	.	.	-11.0	.	.	.
NS(=O)(=O)c1ccc(NC(=O)COC(=O)c2ccc([N+](=O)[O-])s2)cc1	50.9	75.5	-0.2	73.8*	13.6	62.7*
O=C(CSc1ccc2nnc(-c3ccccn3)n2n1)Nc1ccccc1	3.0	1.8	-10.4	-3.0	36.6	.
COc1cc(/C=C2/C(=O)N(c3ccc(C)c(C)c3)N=C2C)cc([N+](=O)[O-])c1O	-2.6	-0.2	10.4	-1.9	4.1	.
COc1ccccc1CNC(=O)C(=O)c1c(C)n(C)c2ccccc12	.	.	-1.0	.	.	.
CC(C)(C)OC(=O)N1CCC(NC(=O)c2[nH]cnc2C(=O)NC(Cc2ccccc2)C(=O)OCc2ccccc2)CC1 (stereo not given)	-24.4	4.7	.	.	.	.
Cc1ccc(S(=O)(=O)c2nc(-c3ccco3)oc2NCc2ccc3c(c2)OCO3)cc1	.	.	-3.0	.	.	.
